Measured values published in the OligoGym collection.

Target: SLC22A8
Experiment: pooled miR-30 sensor sort-seq; sequence = guide strand
Details: shRNA
Also: reference of the scale not given here.

Sequence	sensor-assay potency score (higher = more potent)
AACTATAGTAGGCAAAACCGGT	-1.07
TATAGTAGGCAAAACCGGTAGC	0.235
TCTGTCACAATGGAGTCCTTGG	-1.04
TTGCACACCAAGTCCCACTCTG	0.471
TTCACTTGTGTAGAGGAAGAGG	-0.683
TTCTTCCACACCCATAGCCAAA	-1.71
TTGAAGACAGCCACCCGCCGGA	-0.0956
TTTCCAGACAAGACCAACCAGC	-0.636
TTCCACATTCAAGATGACGGTG	-0.373
TTTGTTGGAGTTGCACACCAAG	-1.22
TAATTCACTTGTGTAGAGGAAG	-0.618
TTGAGTTTGAGCTCCTCCAAGC	-1.05

Target: SLC23A2
Experiment: as above
Details: shRNA

Sequence	sensor-assay potency score (higher = more potent)
TTCCGTAGTGTAGATCGCCATG	-1.38
TAAATCAATGAACTGCAGGTTA	0.267
TAATACTAGGAATATTGTCAGC	-0.987
TTCAACACTTGATCGATTCCTG	0.272
TATGCCATCAAGAACACAGGAG	0.397
TAAATCATGTCTGATCGCTGGG	0.763
TTCTTGGATTTATAAATCGGGA	-1.08
TATGGAACCTTAAACCACGGGG	-0.198
TATAAATCATGTCTGATCGCTG	0.473
TTCTGTCTGAGGTAACTTGGAA	-0.6
TTGTCTGTAGCAAAGTAGTGAT	-0.911
TTCTGTTGAACTTCCAGCCTCC	0.654

Target: SLC25A18
Experiment: as above
Details: shRNA

Sequence	sensor-assay potency score (higher = more potent)
TTAAAATACAGAAACAACCCTT	0.611
TCGAGTTTTCAGAACATCTAGA	-0.0433
TTCGAGTTTTCAGAACATCTAG	-0.224
TTAAGGTTGGCAAACAGTGGGA	-0.285
TAAAATACAGAAACAACCCTTC	0.73
TTGGTCTCAAACTAGGTGCTGA	-0.0245
TGAGGTAGCACTACAACGCAGA	-0.364
TTAACAATGCTAAATCCTCAAG	-1.35
TTTCAGAACATCTAGAGGCGTC	0.0336
TTCTATTGTGACTACCTGTTAA	-0.81
TCAAACTAGGTGCTGACTCTGA	-0.384
TTGAGGTAGCACTACAACGCAG	-1.18
